HCV inh = inhibitors of hepatitis C virus infection; 3.4% of 340,000 active; Potency, µM (titrated, usually from 41.8 µM), for the others: at the top dose activity change, negative = inhibition, usual class: inhibitors; Huh7.5.1 HCVcc-Cre infection, luciferase reporter, 44 h; AID 651820; further: potency means the concentration at half of the fitted maximal effect
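Infectious HCVcc-Cre (~0.5 moi) was added to cells just after compound, with cells seeded 4 h earlier at 1,000 per well. Luciferase activity after 44 h culture reported infection; substrate was incubated 15 min at room temperature before reading.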
Pf growth 48h = P. falciparum growth inhibition at 48 hours (one generation). P. falciparum luciferase growth in erythrocytes, 48 h. Potency, µM (doses to about 28.7 µM), for the others: top-dose activity change, negative = inhibition, usual class: inhibitors. 5.9% of 310,000 active; further: potency means the concentration at half of the fitted maximal effect
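Luciferase-expressing P. falciparum in infected erythrocytes (2% hematocrit, 0.1% parasitemia final) in RPMI 1640/0.5% Albumax were exposed to compound for 48 hours at 37 C, 5% CO2; growth read as luminescence.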
HCMV inh = inhibitors of human cytomegalovirus; HFF cells, HCMV-luciferase reporter, 72 h; hits give low values; activity change, negative = inhibition, % at 57.5 µM; 4.5% of 410,000 active; in the data active means activity change below about -60%; inconclusive means no clear call, values can overlap the other calls; inactive means above about -39%
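Luciferase read-out from HCMV-luciferase-infected HFFs (MOI 1 PFU/cell) 72 h post infection at 37C; compounds added after 16 h cell attachment; activity normalized between buffer-only basal and Salinomycin (10uM) inhibitor controls.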
Pf growth 96h = inhibits malaria parasite growth, 96 h. P. falciparum luciferase reporter growth, 96 h. Potency, µM (doses to about 28.7 µM), for inactives: at the highest dose activity change, negative = inhibition, hits mostly inhibitors. 6.9% of 320,000 active. AID 504834; further: potency means the concentration at half of the fitted maximal effect
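Readout is luminescence from an integrated firefly luciferase in P. falciparum. Red cells, 2% hematocrit and 0.05% parasitemia final, were cultured with compound through two parasite generations (96 hours) at 37 C, 5% CO2.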
* marks the source's active call; other numbers are inactive results; ? = inconclusive; · = no result shown. In the library only some 13% were active in any assay of this set; here they are far more common. Unless noted, the call rests on the fitted dose curve; in most records, active means well fitted inhibition curve with a large enough effect; inconclusive means small, poorly fitted or top-dose-only effect, or another doubt; inactive means no such curve, though single readings can be large or run the other way. On the % scale 0 is the no-effect control and ±100 the full control effect.

SMILES	HCV inh	Pf growth 48h	HCMV inh	Pf growth 96h
COc1ccccc1CNC(=O)Cn1ncc2c(C)n(Cc3ccccc3Cl)c(C)c2c1=O	·	·	-6.8	·
COc1ccc(N2CCN(C(=O)CCS(=O)(=O)c3ccc(OC)cc3)CC2)cc1	-6.3%	-2.2%	-33.4	25.7%
CCc1cc2c(SCC(=O)N3CC(=O)Nc4ccccc43)ncnc2s1	-24.6%	?	-60.1*	?
CN(CC(=O)Nc1ccccc1Cl)C(=O)c1ccc(-c2cccc(C(F)(F)F)c2)o1	?	2.08µM*	-21.7	0.415µM*
COc1ccc(-c2nc3ccccn3c2CN2CCN(c3ccccc3F)CC2)cc1	?	?	-60.8*	?
CN(CC(=O)Nc1ccccc1Cl)C(=O)c1cc(C2CC2)nn1-c1ccccc1	-13.7%	-1.0%	-18.3	14.5%
Cc1cc(S(=O)(=O)N2CCN(c3c(C)cccc3C)CC2)ccc1F	?	?	2.2	·
COC(=O)Cn1ccc2cc(S(=O)(=O)N3CCCCC3)ccc21	3.8%	17.1%	-38.2	5.86µM*
Cc1cccc(NC(=O)Cn2cc(C(=O)C3CCCCC3)c3ccccc32)c1C	·	·	-92.6*	·
COC(=O)C(C(=O)OC)c1ccccc1NS(=O)(=O)c1c(C)cc(C)cc1C	·	·	-10.3	·
CCc1ccc(NC(=O)Cn2nnc(C(=O)Nc3ccc(F)cc3)c2N)cc1	·	·	-13.0	·
CCCCn1cc(S(=O)(=O)c2ccccc2)c(=O)c2cc(F)c(N3CCN(CCC)CC3)cc21	·	·	-11.0	·
Nc1nonc1-n1nnc(C(=O)N/N=C/c2cc(Br)ccc2O)c1CNc1ccccc1	10µM*	?	-92.7*	?
O=C(OCc1cc(=O)n2cc(Br)ccc2n1)C1COc2ccccc2O1 (stereo unspecified)	13.0%	-1.0%	-65.5*	49.9%
CC(=O)c1ccc(N2CCC(c3cc(-c4ccc(Cl)cc4Cl)n[nH]3)CC2)c([N+](=O)[O-])c1	11.2µM*	?	-60.1*	?
CC(=O)CC1N(S(=O)(=O)c2ccc(C)cc2)c2ccccc2N1S(=O)(=O)c1ccc(C)cc1	·	·	-10.3	·
CCCN(C(=O)Cc1coc2cc(C)c(C)cc12)c1c(N)n(Cc2ccccc2)c(=O)[nH]c1=O	1.9%	?	-5.4	?
CCc1ccc(NC(=O)NNC(=O)c2cc3ccccc3cc2O)cc1	3.3%	-1.2%	0.1	12.2%
Cc1ccc2nc(-c3ccccn3)c(NC3CCCC3)n2c1	?	-1.1%	-65.7*	41.1%
CN(C)c1cc[n+](CC(O)C[n+]2ccc(N(C)C)cc2)cc1	24.6%	9.28µM*	-31.4	4.65µM*
Fc1ccc(-c2cn3cc(Cc4ccc(Cl)cc4)sc3n2)cc1	·	·	87.7	·
Cc1ccc(C(=O)N2CC(C)SC2=Nc2cccc(S(=O)(=O)N(C)C)c2)cc1 (stereo unspecified)	-12.4%	-19.8%	-30.5	?
N#CCC(CNc1ncc(C(F)(F)F)cc1Cl)OC(=O)c1cccc([N+](=O)[O-])c1 (stereo unspecified)	-10.1%	13.1µM*	-17.0	4.65µM*
O=C(NCCN1CCOCC1)c1cc2ccccc2o1	12.4%	·	-6.6	?
Cc1cccc(C(=O)N(Cc2cccs2)C2CCS(=O)(=O)C2)c1 (stereo unspecified)	9.4%	4.3%	-9.0	14.4%
SMILES	HCV inh	Pf growth 48h	HCMV inh	Pf growth 96h
COc1ccc(NC(=O)C(c2ccccc2)N(C)C(=O)c2ccc(=O)[nH]c2)cc1 (stereo unspecified)	7.6%	-0.6%	24.1	1.04µM*
COc1ccccc1N1CCN(S(=O)(=O)c2c(C)sc3ncn(CC(=O)N(C)c4ccc(Cl)cc4)c(=O)c23)CC1	·	·	-16.5	·
Cc1ccc(CCNC(=O)c2ccc3c(c2)N(Cc2ccccc2F)C(=O)c2ccccc2S3=O)cc1 (stereo unspecified)	·	·	-10.7	·
Cc1cccc(CCN2C(N(C)C)=NC[C@@H]2Cc2ccccc2)c1	4.3%	·	94.4	·
COc1ccc(NC(=O)CCn2c(=S)[nH]c3ccccc3c2=O)cc1	-9.3%	4.3%	-61.0*	?
O=C1NC(=O)N(c2ccc3c(c2)OCO3)C(=O)/C1=C\c1ccsc1	16.8%	-0.3%	-7.1	10.4%
C=CCN(c1ccccc1)S(=O)(=O)c1cccc(C(=O)NCC(c2cccs2)N2CCOCC2)c1 (stereo unspecified)	?	10.4µM*	?	?
COc1ccc(Cn2c(C(=O)O)c(CNCCc3cccs3)c3ccc(C)cc32)cc1	·	·	-4.7	·
CC(=O)Nc1cc(C(F)(F)F)ccc1Oc1cccc(Br)c1	-27.5%	?	-13.5	?
Cc1ccccc1C(=O)OCCCN=C1NS(=O)(=O)c2ccccc21	-18.8%	-6.4%	-8.3	-28.0%

Screening data from PubChem BioAssay.
